Measurements as given in the supplement of paper PMC9399229.
Counter-ions that a name gives are not always drawn. In all, about 1,900 compounds were measured (“relative cell viability (CellTiter-Glo), compound plus cabozantinib, relative to the cabozantinib arm (arm median 1.05; reference not stated)”: median about 1.1, lowest 2% from about 0.15 on). This is one part of a sample in which the lowest values are shown more often than they occur.

Test system: Hep3B
Experiment: relative cell viability (CellTiter-Glo), compound plus cabozantinib, relative to the cabozantinib arm (arm median 1.05; reference not stated) (fraction); higher = more viable cells (less growth inhibition)
Details: cabozantinib 2 µM; 4 days

Row | Structure (SMILES) | relative cell viability
1 | CN(C)CCc1ccc(O)cc1 [Hordenine] | 1.11
2 | [O-][n+]1ccccc1[S-].[O-][n+]1ccccc1[S-].[Zn+2] [Zinc Pyrithione] | 0.0184
3 | Cc1sc2c(c1C)C(c1ccc(Cl)cc1)=N[C@@H](CC(=O)Nc1ccc(O)cc1)c1nnc(C)n1-2 | 0.454
4 | CCC1(c2cccc(O)c2)CCCCN(C)C1 (stereo not given) [Meptazinol HCl] | 1.13
5 | CCC1=C[C@H]2CN3CCc4c([nH]c5ccccc45)[C@](C(=O)OC)(C2)[C@H]13 [Catharanthine] | 1.06
6 | Cc1ccc(-n2nccn2)c(C(=O)N2CCN(c3nc4cc(Cl)ccc4o3)CC[C@H]2C)c1 [Suvorexant (MK-4305)] | 0.987
7 | CC(C)=CCC[C@]1(C)C=Cc2c(O)c3c(c(CC=C(C)C)c2O1)O[C@]12C(=C[C@@H]4C[C@H]1C(C)(C)O[C@@]2(C/C=C(/C)C(=O)O)C4=O)C3=O [Gambogic Acid] | 0.118
8 | CC(=O)O[C@H]1C[C@@H]2CC[C@@H]3[C@H](CC[C@@]4(C)[C@H]3C[C@H]([N+]3(C)CCCCC3)[C@@H]4OC(C)=O)[C@@]2(C)C[C@@H]1[N+]1(C)CCCCC1 [Pancuronium dibromide] | 1.06
9 | Cc1cc2c(C(C)C)c(O)c(O)c(C=O)c2c(O)c1-c1c(C)cc2c(C(C)C)c(O)c(O)c(C=O)c2c1O [Gossypol] | 1.15
10 | C#C[C@]1(O)C=C[C@H]2[C@@H]3CCC4=CC(=O)CC[C@@H]4[C@H]3CC[C@@]21CC [Gestodene] | 0.965
11 | c1ccc2c(c1)Nc1ccccc1S2 [Phenothiazine] | 1.17
12 | C[C@@H]1O[C@@H](O[C@H]2C[C@@H](O)[C@]3(CO)[C@H]4[C@H](O)C[C@]5(C)[C@@H](C6=CC(=O)OC6)CC[C@]5(O)[C@@H]4CC[C@]3(O)C2)[C@H](O)[C@H](O)[C@H]1O [Ouabain] | 0.105
13 | CCc1c(C(=O)C(N)=O)c2c(OCC(=O)O)cccc2n1Cc1ccccc1 | 1.05
14 | CN(C)Cc1c[nH]c2ccccc12 [Gramine] | 1.06
15 | CN1[C@@H]2CC[C@H]1C[C@@H](OC(=O)[C@H](CO)c1ccccc1)C2 [Hyoscyamine] | 1.1
16 | NCC(=O)O.[C-]#[O+].[C-]#[O+].[C-]#[O+].[Cl][Ru] | 0.978
17 | C[C@H]1CCC/C=C/[C@@H]2C[C@H](O)C[C@H]2[C@H](O)/C=C/C(=O)O1 [Brefeldin A] | 0.105
18 | CC1(C)CC(O)CC(C)(C)N1[O] [Tempol] | 1.03
19 | O=C(NCC1CCOCC1)c1cnc(Nc2ccc(Cl)cc2Cl)nc1C(F)(F)F | 1.02
20 | CC(=O)Nc1ccc(Cc2ccc(NC(C)=O)cc2)cc1 | 1.07
